In the supplement of paper PMC10849652:
Targets with a hit are over-represented here; the source holds about 8,800 in all. About 0.5% of all pairs of compound and target were hits. Unmarked numbers belong to inactive results.

Assays:
Assay in all cases: log2 fold change, soluble protein after heating vs DMSO (PISA); higher = thermal stabilisation; K562 lysate, 10 uM; active = over 0.2 and 3.5 SD of the protein, either way, in both replicates (recomputed)
[1] = compound: Cc1cn(-c2cc(NC(=O)c3ccc(C)c(Nc4nccc(-c5cccnc5)n4)c3)cc(C(F)(F)F)c2)cn1 [nilotinib]
Outline: (§1)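 Soluble protein was defined as the supernatant remaining after 21,000xg for 90 min, following pooling of heated aliquots and adjustment to 0.5% NP-40 at 4°C. Before that, crude K562 extract at 1 mg/mL protein in PBS pH 7.4 with 1 mM MgCl2 was treated with 10 μM compound for 30 min and heated for 3 min across 48°C-58°C. Quantification used TMTpro 16plex LC-MS/MS with channel sums equalised, and values are log-two fold changes in thermal stability relative to solvent controls from duplicates.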

[2] = compound: Cc1nc(Nc2n[nH]c3c2CN(C(=O)N[C@H](CN(C)C)c2ccccc2)C3(C)C)c2sccc2n1
Outline: as §1

[3] = compound: Cc1nc(Nc2ncc(C(=O)Nc3c(C)cccc3Cl)s2)cc(N2CCN(CCO)CC2)n1 [dasatinib]
Outline: as §1

[4] = compound: Cc1ncc(-c2ccnc(Nc3ccc(S(C)(=O)=O)cc3)n2)n1C(C)C
Outline: as §1

[5] = compound: Cn1cc(-c2ccc3c(c2)CCN3C(=O)Cc2cccc(C(F)(F)F)c2)c2c(N)ncnc21
Outline: as §1

[6] = compound: Cn1cc(CNCC2CCN(c3ncc(C(=O)NO)cn3)CC2)c2ccccc21 [quisinostat]
Outline: as §1

[7] = compound: Cn1cncc1[C@@](N)(c1ccc(Cl)cc1)c1ccc2c(c1)c(-c1cccc(Cl)c1)cc(=O)n2C [tipifarnib]
Outline: as §1

[8] = compound: NC(=O)Nc1cc(-c2cccc(F)c2)sc1C(=O)N[C@H]1CCCNC1
Outline: as §1

[9] = compound: NC(=O)c1cnc(N[C@@H]2CCCC[C@@H]2N)nc1Nc1cccc(-n2nccn2)c1
Outline: as §1

[10] = compound: NC1(c2ccc(-c3nc4ccn5c(=O)[nH]nc5c4cc3-c3ccccc3)cc2)CCC1
Outline: as §1

[11] = compound: NCC(=O)Nc1ccc(-n2nc(C(F)(F)F)cc2-c2ccc3c(ccc4ccccc43)c2)cc1
Outline: as §1

[12] = compound: O=C(CCCCCCC(=O)Nc1ccccc1)NO [vorinostat]
Outline: as §1

[13] = compound: O=C(O)c1ccc2c(c1)nc(Nc1cccc(Cl)c1)c1ccncc12 [silmitasertib]
Outline: as §1

[14] = compound: O=C1NC(=O)C(c2cnc3ccccn23)=C1c1cn2c3c(cc(F)cc13)CN(C(=O)N1CCCCC1)CC2
Outline: as §1

[15] = compound: c1cn2cc(-c3ccc4cn[nH]c4c3)nc(Nc3ccc(N4CCOCC4)cc3)c2n1 [entospletinib]
Outline: as §1

UniProt Q9H1B7, sequence (Q9H1B7 whole entry, looked up): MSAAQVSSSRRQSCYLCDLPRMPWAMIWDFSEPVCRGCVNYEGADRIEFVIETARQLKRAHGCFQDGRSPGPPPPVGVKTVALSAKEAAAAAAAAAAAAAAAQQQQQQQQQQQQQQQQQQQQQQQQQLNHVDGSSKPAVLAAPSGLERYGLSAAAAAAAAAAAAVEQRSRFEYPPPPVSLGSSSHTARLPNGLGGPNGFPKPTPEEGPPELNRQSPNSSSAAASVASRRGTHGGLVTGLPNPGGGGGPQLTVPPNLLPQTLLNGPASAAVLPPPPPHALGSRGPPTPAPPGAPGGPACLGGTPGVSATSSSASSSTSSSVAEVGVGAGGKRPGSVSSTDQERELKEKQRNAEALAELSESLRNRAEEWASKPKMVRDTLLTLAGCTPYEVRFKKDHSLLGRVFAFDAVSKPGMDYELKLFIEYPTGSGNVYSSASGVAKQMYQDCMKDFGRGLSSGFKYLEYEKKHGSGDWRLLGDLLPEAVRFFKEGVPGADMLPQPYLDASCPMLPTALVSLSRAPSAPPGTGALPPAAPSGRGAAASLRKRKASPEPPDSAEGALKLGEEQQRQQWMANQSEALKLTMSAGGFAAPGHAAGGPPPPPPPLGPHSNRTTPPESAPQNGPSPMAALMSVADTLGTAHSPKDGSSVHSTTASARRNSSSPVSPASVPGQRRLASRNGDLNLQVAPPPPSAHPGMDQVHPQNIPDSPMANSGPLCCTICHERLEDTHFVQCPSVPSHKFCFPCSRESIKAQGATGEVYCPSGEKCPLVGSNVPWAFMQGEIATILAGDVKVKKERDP
UniProt P62873, sequence (P62873 whole entry, looked up): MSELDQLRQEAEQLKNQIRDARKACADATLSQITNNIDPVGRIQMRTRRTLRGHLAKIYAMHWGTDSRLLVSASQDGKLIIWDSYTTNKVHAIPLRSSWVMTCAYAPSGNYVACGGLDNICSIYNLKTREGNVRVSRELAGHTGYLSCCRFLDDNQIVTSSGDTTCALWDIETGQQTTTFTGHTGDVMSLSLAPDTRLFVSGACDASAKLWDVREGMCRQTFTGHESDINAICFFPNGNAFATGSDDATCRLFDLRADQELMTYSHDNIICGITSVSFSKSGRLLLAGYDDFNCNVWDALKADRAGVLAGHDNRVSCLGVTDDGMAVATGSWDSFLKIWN
UniProt Q8IY47, sequence (Q8IY47 whole entry, looked up): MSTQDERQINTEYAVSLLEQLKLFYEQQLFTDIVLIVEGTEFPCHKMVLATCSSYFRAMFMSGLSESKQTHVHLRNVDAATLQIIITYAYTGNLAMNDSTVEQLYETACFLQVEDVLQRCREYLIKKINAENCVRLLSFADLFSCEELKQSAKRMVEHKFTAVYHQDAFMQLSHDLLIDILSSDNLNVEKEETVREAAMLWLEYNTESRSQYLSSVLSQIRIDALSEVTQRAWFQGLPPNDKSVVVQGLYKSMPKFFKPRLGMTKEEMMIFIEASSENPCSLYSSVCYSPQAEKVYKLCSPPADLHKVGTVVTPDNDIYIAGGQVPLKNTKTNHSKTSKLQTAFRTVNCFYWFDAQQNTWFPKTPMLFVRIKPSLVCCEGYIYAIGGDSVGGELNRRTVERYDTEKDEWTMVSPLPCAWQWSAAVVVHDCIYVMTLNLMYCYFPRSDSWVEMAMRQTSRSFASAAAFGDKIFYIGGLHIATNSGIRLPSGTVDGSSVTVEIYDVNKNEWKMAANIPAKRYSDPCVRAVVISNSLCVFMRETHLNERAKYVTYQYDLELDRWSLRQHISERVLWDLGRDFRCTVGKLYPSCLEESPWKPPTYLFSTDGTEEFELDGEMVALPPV
UniProt P26583, sequence (P26583 whole entry, looked up): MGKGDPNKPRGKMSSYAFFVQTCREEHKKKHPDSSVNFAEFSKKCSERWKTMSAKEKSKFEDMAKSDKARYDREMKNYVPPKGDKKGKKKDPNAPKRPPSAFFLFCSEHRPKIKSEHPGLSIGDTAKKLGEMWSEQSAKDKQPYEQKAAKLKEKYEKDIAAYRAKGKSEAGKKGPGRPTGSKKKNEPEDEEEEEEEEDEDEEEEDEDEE
UniProt P25098, sequence (P25098 whole entry, looked up): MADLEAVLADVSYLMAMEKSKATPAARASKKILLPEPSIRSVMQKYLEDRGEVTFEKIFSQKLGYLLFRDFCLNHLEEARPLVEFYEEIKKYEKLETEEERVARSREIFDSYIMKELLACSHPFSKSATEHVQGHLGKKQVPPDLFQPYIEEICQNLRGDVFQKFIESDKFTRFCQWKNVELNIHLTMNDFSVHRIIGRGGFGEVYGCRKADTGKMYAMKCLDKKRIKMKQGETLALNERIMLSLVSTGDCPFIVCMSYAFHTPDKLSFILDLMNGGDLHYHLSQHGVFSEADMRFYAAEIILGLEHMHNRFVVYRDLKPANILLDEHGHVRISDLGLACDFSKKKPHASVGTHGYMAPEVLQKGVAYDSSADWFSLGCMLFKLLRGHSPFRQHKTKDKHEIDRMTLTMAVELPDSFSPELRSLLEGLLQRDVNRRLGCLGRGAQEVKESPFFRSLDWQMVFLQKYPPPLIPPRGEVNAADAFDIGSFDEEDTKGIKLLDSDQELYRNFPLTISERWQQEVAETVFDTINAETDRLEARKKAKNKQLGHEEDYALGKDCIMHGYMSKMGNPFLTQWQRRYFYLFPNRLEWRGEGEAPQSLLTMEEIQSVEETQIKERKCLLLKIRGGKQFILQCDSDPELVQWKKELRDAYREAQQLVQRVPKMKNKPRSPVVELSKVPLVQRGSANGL
UniProt Q9ULR0, sequence (Q9ULR0 whole entry, looked up): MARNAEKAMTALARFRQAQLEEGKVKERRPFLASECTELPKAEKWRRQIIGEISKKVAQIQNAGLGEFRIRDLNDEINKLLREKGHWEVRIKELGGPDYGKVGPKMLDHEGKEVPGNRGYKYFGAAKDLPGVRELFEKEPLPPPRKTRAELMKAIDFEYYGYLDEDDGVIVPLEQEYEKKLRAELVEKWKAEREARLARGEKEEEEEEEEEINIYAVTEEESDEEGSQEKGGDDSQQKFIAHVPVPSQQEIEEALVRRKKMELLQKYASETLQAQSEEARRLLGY
UniProt Q9BX10, sequence (Q9BX10 whole entry, looked up): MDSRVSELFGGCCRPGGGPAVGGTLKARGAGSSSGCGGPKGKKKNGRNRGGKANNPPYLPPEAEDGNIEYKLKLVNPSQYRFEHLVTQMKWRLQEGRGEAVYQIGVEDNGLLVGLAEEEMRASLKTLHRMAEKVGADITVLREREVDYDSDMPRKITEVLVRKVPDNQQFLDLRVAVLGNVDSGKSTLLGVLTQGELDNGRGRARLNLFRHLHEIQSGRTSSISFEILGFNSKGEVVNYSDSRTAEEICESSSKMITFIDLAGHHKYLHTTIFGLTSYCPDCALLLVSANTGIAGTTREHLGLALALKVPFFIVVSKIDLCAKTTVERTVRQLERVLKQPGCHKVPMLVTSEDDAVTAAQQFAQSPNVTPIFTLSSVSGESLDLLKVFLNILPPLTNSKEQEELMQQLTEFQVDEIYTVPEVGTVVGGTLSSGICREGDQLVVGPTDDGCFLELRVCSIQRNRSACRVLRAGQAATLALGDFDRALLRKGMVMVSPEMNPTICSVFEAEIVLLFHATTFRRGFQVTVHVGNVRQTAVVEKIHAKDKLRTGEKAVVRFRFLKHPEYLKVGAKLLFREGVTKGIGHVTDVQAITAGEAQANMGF
UniProt Q13547, sequence (Q13547 whole entry, looked up): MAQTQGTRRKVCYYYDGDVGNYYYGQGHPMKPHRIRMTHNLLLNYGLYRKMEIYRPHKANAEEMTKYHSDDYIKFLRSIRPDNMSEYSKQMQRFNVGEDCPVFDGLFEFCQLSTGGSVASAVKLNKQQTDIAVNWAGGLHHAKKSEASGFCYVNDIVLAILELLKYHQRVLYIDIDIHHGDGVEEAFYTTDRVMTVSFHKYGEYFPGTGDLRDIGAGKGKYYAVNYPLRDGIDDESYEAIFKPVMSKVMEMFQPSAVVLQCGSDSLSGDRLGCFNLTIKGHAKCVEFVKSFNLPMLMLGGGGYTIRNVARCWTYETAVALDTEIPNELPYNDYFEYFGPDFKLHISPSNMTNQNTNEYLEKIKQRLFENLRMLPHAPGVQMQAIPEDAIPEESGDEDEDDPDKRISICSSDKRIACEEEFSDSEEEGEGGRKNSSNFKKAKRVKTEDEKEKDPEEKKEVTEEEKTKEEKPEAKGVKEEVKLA
UniProt Q7Z5Y7, sequence (Q7Z5Y7 whole entry, looked up): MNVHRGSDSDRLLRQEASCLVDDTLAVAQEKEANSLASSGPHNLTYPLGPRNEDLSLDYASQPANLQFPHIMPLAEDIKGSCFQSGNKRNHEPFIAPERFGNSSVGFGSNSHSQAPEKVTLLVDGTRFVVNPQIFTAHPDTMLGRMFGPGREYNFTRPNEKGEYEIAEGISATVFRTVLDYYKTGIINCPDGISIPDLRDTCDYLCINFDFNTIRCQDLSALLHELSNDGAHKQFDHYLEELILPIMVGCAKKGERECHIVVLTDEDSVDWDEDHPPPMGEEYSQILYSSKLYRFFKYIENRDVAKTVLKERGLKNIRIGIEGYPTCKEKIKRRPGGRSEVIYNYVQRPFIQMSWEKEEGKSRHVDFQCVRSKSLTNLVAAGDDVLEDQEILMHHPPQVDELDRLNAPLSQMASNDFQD

Target | log2 fold change [1] | log2 fold change [2] | log2 fold change [3] | log2 fold change [4] | log2 fold change [5] | log2 fold change [6] | log2 fold change [7] | log2 fold change [8] | log2 fold change [9] | log2 fold change [10] | log2 fold change [11] | log2 fold change [12] | log2 fold change [13] | log2 fold change [14] | log2 fold change [15]
GNB1 (UniProt P62873) | 0.075 | 0.057 | -0.078 | 0.098 | -0.029 | 0.107 | 0.019 | -0.137 | -0.027 | -0.018 | 0.026 | 0.064 | 0.041 | -0.037 | 0.054
IRF2BPL (UniProt Q9H1B7) | 0.001 | 0.005 | -0.043 | 0.054 | -0.059 | 0.032 | -0.069 | -0.01 | 0 | 0 | -0.018 | -0.324 (active) | 0.02 | 0.006 | -0.065
GTPBP2 (UniProt Q9BX10) | 0.016 | -0.009 | -0.023 | -0.014 | 0.005 | -0.136 | -0.079 | 0.042 | 0.04 | 0.046 | 0.029 | -0.289 (active) | 0 | -0.003 | 0.056
KBTBD2 (UniProt Q8IY47) | 0.014 | -0.005 | 0.012 | 0.006 | 0.028 | -0.178 | -0.018 | 0.007 | 0.009 | -0.202 | 0.047 | 0.145 | -0.039 | 0.038 | 0.026
KCTD20 (UniProt Q7Z5Y7) | 0.054 | -0.021 | -0.096 | 0.074 | 0.039 | -0.138 | -0.028 | 0.109 | 0.089 | -0.007 | -0.137 | -0.323 (active) | 0.035 | 0.053 | 0.091
HMGB2 (UniProt P26583) | 0.045 | -0.042 | 0.057 | 0.077 | 0.018 | 0.065 | 0.033 | -0.014 | -0.018 | 0 | 0.004 | 0.122 | -0.052 | 0.047 | 0.003
ISY1 isoform 1 (UniProt Q9ULR0) | 0.012 | 0.026 | 0.002 | -0.024 | -0.082 | -0.036 | -0.018 | 0.014 | -0.012 | -0.01 | -0.163 | 0.05 | 0.032 | -0.01 | -0.02
HDAC1 (UniProt Q13547) | 0.01 | -0.024 | -0.021 | -0.019 | 0.028 | 0.857 (active) | -0.041 | -0.033 | 0.03 | 0.009 | 0.018 | 0.644 (active) | -0.008 | -0.015 | 0.008
GRK2 (UniProt P25098) | 0.001 | 0.393 (active) | -0.058 | 0.01 | 0 | 0.034 | -0.001 | 0.397 (active) | 0.043 | -0.027 | -0.055 | -0.225 (active) | 0.066 | -0.026 | -0.006
INPP4A (UniProt Q96PE3) | 0.012 | -0.021 | 0.028 | 0.005 | 0.123 | -0.03 | 0.03 | 0.032 | 0.015 | 0.032 | 0.016 | -0.106 | 0.002 | -0.013 | 0.006
